# Measurements published in PubChem BioAssay (Tox21).
# Records with an inconclusive call do not appear. Values without a mark were called inactive. The source made the active and inactive calls. Calls follow the shape of the dose curve; as a rule, active = well fitted activation curve with a large enough effect in the signal ratio in the repeat runs (not every such curve was filed as active); inconclusive = weak or mixed curves; inactive = flat fitted curve, though single readings scatter; the % refers to the signal ratio.
# Experiment: qHTS assay to identify small molecule agonists of the hypoxia (HIF-1) signaling pathway (AID 1224846)
# Conditions: HRE-bla ME-180 cells, beta-lactamase ratio, 17 h; series mostly up to 76.8 µM; activation: at the top concentration
# Text: U.S. Tox21 Program National Center for Advancing Translational Sciences [NCATS] NIH Chemical Genomics Center [NCGC] U.S. Environmental Protection Agency [EPA] National Institutes of Environmental Health Sciences [NIEHS] National Toxicology Program [NTP] U.S. Food and Drug Administration [FDA] Tox21 Assay Overview: Hypoxia-inducible factor-1 (HIF-1) is the major hypoxia-regulated transcription factor that controls cellular responses to low oxygen concentration. HIF-1 is composed of two subunits: hypoxia responsive HIF-1-alpha and constitutively expressed HIF-1-beta, which is also known as aryl hydrocarbon receptor nuclear translocator. During hypoxic conditions, HIF-1-alpha heterodimerizes with HIF-1-beta and translocates into the nucleus where the HIF-1 complex binds to the hypoxia-response element (HRE) and activates expression of target genes such as VEGF (vascular endothelial growth factor). The HIF-1 pathway is essential to normal growth and development, and is involved in the pathophysiology of cancer, inflammation, and ischemia. Using a beta-lactamase reporter-gene under control of the hypoxia response element, a cell-based assay [CellSensor(TM) HRE-bla ME-180 from Life Technologies, Carlsbad, CA] was used to measure hypoxia-induced signaling. Tox21 10K library compounds were measured for their ability to induce the reporter gene activity.
# Tox21 Assay Protocol Summary: HRE-bla ME-180 cells were dispensed at 2,000 cells per well in 6 uL of assay medium containing 0.5% dialyzed FBS into black wall/clear-bottom 1536-well plates using a Multidrop Combi (Thermo Scientific, Waltham, MA) dispenser. After the assay plates were incubated at 37C and 5% CO2 for 5 hrs, 23 nL of compounds dissolved in DMSO, positive controls or DMSO only was transferred to each well of the assay plate using a Pintool station (Kalypsys, San Diego, CA). The assay plates were incubated at 37C and 5% CO2 for 17 hrs. One uL of LiveBLAzerTM B/G FRET substrate (CCF4-AM) (Life Technologies) was added to each well using a Flying Reagent Dispenser (Aurora Discovery, San Diego, CA).
# % is scaled to controls: 0 for no effect and ±100 for the full control effect.
SMILES,activation,outcome
NC(=O)COCCN1CCN(C(c2ccccc2)c2ccc(Cl)cc2)CC1 (stereo not given),-0.317% [at 35.5 µM],–
COCCCOCCCOC,-1.13%,–
O=C(O)CNC(=O)c1ccc([N+](=O)[O-])cc1,-1%,–
C1OCOCO1,-0.0608%,–
N#Cc1ccc(C2CCCc3cncn32)cc1 (stereo not given),-0.406% [at 35.5 µM],–
NC(=O)c1ccc([N+](=O)[O-])cc1,0.0414%,–
CN1CCCC1,0.709%,–
Cc1cc2c(cc1S(N)(=O)=O)S(=O)(=O)CCC2,1.15% [at 35.5 µM],–
CC(C)(O)C(=O)c1ccccc1,-1.27%,–
CN1CC(=O)NC1=N,-0.383% [at 35.5 µM],–
COC(=O)c1ccc(C)cc1C1=NC(C)(C(C)C)C(=O)N1 (stereo not given),-0.856%,–
COC(=O)[C@@H](N)Cc1ccc(O)c(O)c1,-0.359% [at 35.5 µM],–
O=c1cc(-c2ccccc2)oc2ccccc12,1.28%,–
O=C1CCCC(=O)C1,-0.861%,–
CCOC(=O)C(=O)OCC,3.68%,–
CC1=CC(C)C(C=O)CC1 (stereo not given),-0.0989%,–
CCC(C)S (stereo not given),-1.24% [at 2.67 µM],–
Cn1c(N)c(N=O)c(=O)n(C)c1=O,-1.49%,–
CC(=O)Nc1c(I)cc(I)c(C(=O)O)c1I,5.86% [at 35.5 µM],–
CCOC(=O)c1ccc(C)cc1,0.0454%,–

SMILES,activation,outcome
FC(F)OC(Cl)C(F)(F)F (stereo not given),-1.13%,–
Cc1cc(O)cc2c1O[C@](C)(CCC[C@H](C)CCC[C@H](C)CCCC(C)C)CC2,0.604% [at 35.5 µM],–
CC(NC(CCc1ccccc1)C(=O)O)C(=O)N1C(=O)N(C)CC1C(=O)O (stereo not given),-1.58% [at 35.5 µM],–
O=c1n(CCO)c(=O)n(CCO)c(=O)n1CCO,–,inactive
CC/C=C\CCOC(C)=O,-0.0654%,–
OCCCC1CCCCC1,0.195%,–
CCOC(=O)CC(C)=O,0.545%,–
CCC(C)C1CCCCC1=O (stereo not given),0.957%,–
COc1nc(N)nc2c1ncn2[C@@H]1O[C@H](CO)[C@@H](O)[C@@H]1O,-0.547% [at 35.5 µM],–
CC(C)NCCCC1(C(N)=O)c2ccccc2-c2ccccc21,-0.707% [at 35.5 µM],–
C=CCCCCCCCCC=O,1.51%,–
Cc1cnc(NS(=O)(=O)c2ccc(N)cc2)nc1,-0.428% [at 35.5 µM],–
CC(C)(C)NCCNC(C)(C)C,-0.429%,–
C=C1CC[C@H]2C[C@@H]1C2(C)C,-0.184%,–
Cc1c(NC(C)C)c(=O)n(-c2ccccc2)n1C,-1.56% [at 35.5 µM],–
OC(CCN1CCCCC1)(c1ccccc1)C1CC2C=CC1C2 (stereo not given),2.2% [at 35.5 µM],–
CC/C=C\CC/C=C/C(OCC)OCC,-0.702%,–
CC(C)(O)C#CC(C)(C)O,-0.745%,–
CC(C)NC(=O)NC(C)C,0.0485%,–
CC(=O)Nc1ccc(S(N)(=O)=O)cc1,-1.26%,–
